The text below walks through data of PubChem BioAssay (EPA / NIEHS).

Structures are written as SMILES. Active and inactive are the calls of the source. Rule for the calls: active = hit-call score of the fitted dose curve at least 0.9, where 1 is the maximum; inactive = score below 0.9.

The nature of assay [1]: ATG_CRE_CIS: Attagene CIS-FACTORIAL HepG2 Assay for human cAMP Responsive Element (CRE) binding protein 3 (AID 2282926). The note with it: HepG2 CRE cis-reporter, Attagene multiplexed mRNA; actives raise or lower the signal. The method, boiled down: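 Cells carrying cis-regulated reporter constructs respond through their own endogenous factors. After 24 h treatment, RNA is reverse-transcribed, amplified, labelled and sized by capillary electrophoresis; up- and down-regulation are both scored against vehicle.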

The target in assay [2] is CCAAT/enhancer-binding protein beta (Homo sapiens) (UniProt P17676). The experiment in a line: ATG_C_EBP_CIS: Attagene CIS-FACTORIAL HepG2 Assay for human CCAAT/Enhancer Binding Protein (C/EBP) beta (AID 2282927). The note with it: HepG2 Attagene cis-factorial transcription factor reporter; actives raise or lower the signal. The method, boiled down:
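HepG2, transient MRTU transfection, 24 h treatment. RT-PCR plus CE fluorescence; DMSO negative control, bidirectional fit.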

Assay [3] in a line: ATG_DR4_LXR_CIS: Attagene CIS-FACTORIAL HepG2 Assay for human Liver X Receptor (LXR), DR4 submotif (AID 2282929). The settings on record: HepG2 Attagene DR4 cis-reporter, mRNA transcription; actives raise or lower the signal. The essentials: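 DR4 cis-reporter in HepG2, 24 h exposure. Detection: RT-PCR, 6-FAM labelling, CE fragment analysis. Endpoint fitted bidirectionally, DMSO = baseline.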

A short description of assay [4]: ATG_AP_2_CIS: Attagene CIS-FACTORIAL HepG2 Assay for human Activator Protein 2 (AP-2) (AID 2282932). The settings on record: HepG2 AP-2 cis-reporter, Attagene transcription factor profiling; actives raise or lower the signal. The essentials: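 Read-out: fluorescent reporter mRNA via RT-PCR and capillary electrophoresis, 24 h post-dose in transiently transfected HepG2. Endogenous factors drive cis-promoter reporters; gain or loss of signal fitted bidirectionally against DMSO.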

Assay [5] can be described thus: ATG_BRE_CIS: Attagene CIS-FACTORIAL HepG2 Assay for human Bone Morphogenetic Protein (BMP) Response Element (BRE) (AID 2282933). The note with it: HepG2 BMP response element reporter, Attagene transcription factor profiling; actives raise or lower the signal. The method, boiled down: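 Multiplexed cis-reporter assay, HepG2, 24 h exposure. mRNA from reporter units quantified via RT-PCR/CE; DMSO baseline; bidirectional curve fit.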

Assay [6] concerns the target Transcription factor E2F1 (Homo sapiens) (UniProt Q01094). Briefly: ATG_E2F_CIS: Attagene CIS-FACTORIAL HepG2 Assay for human E2F Transcription Factor 1 (AID 2282935). The note with it: HepG2 Attagene cis-reporter, E2F reporter RNA transcripts; actives raise or lower the signal. The method, boiled down: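 Transient MRTU transfection of HepG2; 24 h compound exposure; RNA → oligo(dT) RT → PCR → FAM label → HpaI cut → CE fluorescence. Gain/loss of signal fit against DMSO.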

Assay [7] can be described thus: ATG_EGR_CIS: Attagene CIS-FACTORIAL HepG2 Assay for human Early Growth Response 1 (EGR1) (AID 2282938). The settings on record: HepG2 Attagene CIS-FACTORIAL EGR reporter mRNA; actives raise or lower the signal. The method, boiled down:
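Endpoint derived by bidirectional fitting versus DMSO vehicle. Method: cis-promoter reporter units transfected into HepG2, 24 h dosing, RNA isolation, RT-PCR with 6-FAM primer extension and HpaI digestion, then capillary electrophoresis fluorescence detection.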

Assay [8] is described as follows: ATG_M_19_CIS: Attagene CIS-FACTORIAL HepG2 Assay for M19 Transcription Factor (Internal Marker) (AID 2282939). The settings on record: HepG2 Attagene CIS-FACTORIAL M19 internal marker reporter; actives raise or lower the signal. The essentials: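 Signals come from fluorescence of labelled reporter-specific PCR fragments resolved by capillary electrophoresis, following 24 h treatment of HepG2 cells transfected with cis-promoter reporter units; activity was fitted in both directions relative to DMSO.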

The nature of assay [9]: ATG_Ets_CIS: Attagene CIS-FACTORIAL HepG2 Assay for human Erythroblast Transformation Specific (ETS) (AID 2282941). The settings on record: HepG2 ETS cis-reporter transcription, actives raise or lower the signal. The essentials: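 Multiplexed reporter transcript profiling: HepG2, 24 h treatment, total RNA to cDNA, PCR, 6-FAM labelling, HpaI cut, capillary electrophoresis. Gain- or loss-of-signal fitted against DMSO.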

Assay [10] concerns the target Hepatocyte nuclear factor 3-beta (Homo sapiens) (UniProt Q9Y261). Briefly: ATG_FoxA2_CIS: Attagene CIS-FACTORIAL HepG2 Assay for human Forkhead box A2 (FOXA2) (AID 2282942). The settings on record: HepG2 cis-reporter transcription factor activity, 24 h; actives raise or lower the signal. The method, boiled down:
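Measured: reporter mRNA induction or loss in HepG2 transiently carrying multiple cis-regulated reporter units, 24 h after dosing. Quantified by RT-PCR plus capillary electrophoresis, normalised to DMSO.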

The nature of assay [11]: ATG_FoxO_CIS: Attagene CIS-FACTORIAL HepG2 Assay for human Forkhead box O (FoxO) (AID 2282943). The note with it: HepG2 Attagene cis-reporter, FoxO element, mRNA; actives raise or lower the signal. The method, boiled down:
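Transfected HepG2 reporter cells exposed to test chemical for 24 h; reporter RNA measured by reverse transcription, PCR and fluorescent capillary electrophoresis; curves fitted for increases and decreases against DMSO.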

Assay [12] in a line: ATG_GATA_CIS: Attagene CIS-FACTORIAL HepG2 Assay for human GATA Binding Protein (AID 2282944). The settings on record: HepG2 GATA cis-element reporter, Attagene multiplex mRNA; actives raise or lower the signal. The essentials: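 After transfecting HepG2 cells with multiple cis-regulated reporter units, chemicals are dosed for 24 h; isolated RNA undergoes RT-PCR and fluorescent labeling before capillary electrophoresis, with activity expressed against DMSO.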

Assay [13] in a line: ATG_GLI_CIS: Attagene CIS-FACTORIAL HepG2 Assay for human Zinc Finger Protein GLI1 (AID 2282945). The settings on record: HepG2, Attagene cis-factorial reporter mRNA, GLI element; actives raise or lower the signal. The method, boiled down: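 Transiently transfected HepG2 cells report endogenous transcription factor activity via cis-element-driven reporter units. After 24 h compound exposure, reporter mRNA was measured by RT-PCR with capillary electrophoresis; bidirectional fitting against DMSO baseline.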

Assay [14] can be described thus: ATG_M_06_CIS: Attagene CIS-FACTORIAL HepG2 Assay for M06 Transcription Factor (Internal Marker) (AID 2282950). The note with it: HepG2 Attagene CIS-FACTORIAL M06 internal marker reporter; actives raise or lower the signal. The essentials: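 HepG2 liver cells, 24 h exposure. Reporter transcripts from transfected cis-element constructs quantified by RT-PCR/capillary electrophoresis fluorescence. Bidirectional curve fit against DMSO.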

A short description of assay [15]: ATG_MRE_CIS: Attagene CIS-FACTORIAL HepG2 Assay for human Metal Responsive Element (MRE) (AID 2282954). The note with it: HepG2 MRE cis-reporter transcription, Attagene multiplex; actives raise or lower the signal. The essentials:
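RT-PCR/capillary electrophoresis readout of reporter mRNA, 24 h post-dosing, in HepG2 cells transfected with multiplexed cis-regulated reporter constructs. Gain or loss of signal fitted bidirectionally against DMSO baseline.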

In assay [16] the target is Paired box protein Pax-6 (Homo sapiens) (UniProt P26367). Briefly: ATG_Pax6_CIS: Attagene CIS-FACTORIAL HepG2 Assay for human Paired Box 6 (PAX6) (AID 2282956). The note with it: HepG2 CIS-FACTORIAL PAX6 reporter transcription, RNA readout; actives raise or lower the signal. The method, boiled down:
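Values derive from bidirectional curve fitting of reporter mRNA signal relative to DMSO. HepG2 cells bearing transfected cis-regulated MRTUs were exposed for 24 h; transcripts were read by RT-PCR and capillary electrophoresis.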

Assay [17] is described as follows: ATG_PXRE_CIS: Attagene CIS-FACTORIAL HepG2 Assay for human Pregnane X Receptor Element (PXRE) (AID 2282957). The settings on record: HepG2 Attagene CIS-FACTORIAL PXRE reporter, mRNA; actives raise or lower the signal. The essentials:
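Endogenous transcription factor activity in HepG2 was gauged through induction of reporter mRNA driven by a cis-regulating promoter element, sampled 24 h post-treatment. Activity was fitted in both directions against DMSO negative control.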

Assay [18] is described as follows: ATG_Sox_CIS: Attagene CIS-FACTORIAL HepG2 Assay for human SRY-box transcription factor (SOX) (AID 2282960). The note with it: HepG2 Attagene cis-factorial SOX reporter, mRNA; actives raise or lower the signal. The method, boiled down:
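Gain- or loss-of-signal endpoint, fitted bidirectionally with DMSO as negative control. Based on reporter mRNA from transfected HepG2 cells harvested 24 h post-treatment and quantified via RT-PCR and capillary electrophoresis.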

Assay [19] concerns the target Transcription factor Sp1 (Homo sapiens) (UniProt P08047). The experiment in a line: ATG_Sp1_CIS: Attagene CIS-FACTORIAL HepG2 Assay for human Specificity Protein 1 (Sp1) (AID 2282961). The settings on record: HepG2 Sp1 cis-reporter transcription, actives raise or lower the signal. The method, boiled down: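 Endpoint reflects endogenous Sp1 transcriptional activity, not an exogenous fusion protein: HepG2 cells with transfected cis-regulated reporters, 24 h dosing, RT-PCR/capillary electrophoresis mRNA read-out, DMSO-normalised bidirectional fit.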

A short description of assay [20]: ATG_SREBP_CIS: Attagene CIS-FACTORIAL HepG2 Assay for human Sterol Regulatory Element Binding (SREBP) (AID 2282962). The settings on record: HepG2 Attagene cis-factorial SREBP reporter, mRNA; actives raise or lower the signal. The essentials: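 Values derive from bidirectional curve fitting with DMSO as baseline. The underlying measurement is reporter mRNA from cis-element-regulated units in transiently transfected HepG2, quantified by RT-PCR and capillary electrophoresis after 24 h exposure.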

Chain of CCAAT/enhancer-binding protein beta (Homo sapiens) (P17676 whole entry, looked up): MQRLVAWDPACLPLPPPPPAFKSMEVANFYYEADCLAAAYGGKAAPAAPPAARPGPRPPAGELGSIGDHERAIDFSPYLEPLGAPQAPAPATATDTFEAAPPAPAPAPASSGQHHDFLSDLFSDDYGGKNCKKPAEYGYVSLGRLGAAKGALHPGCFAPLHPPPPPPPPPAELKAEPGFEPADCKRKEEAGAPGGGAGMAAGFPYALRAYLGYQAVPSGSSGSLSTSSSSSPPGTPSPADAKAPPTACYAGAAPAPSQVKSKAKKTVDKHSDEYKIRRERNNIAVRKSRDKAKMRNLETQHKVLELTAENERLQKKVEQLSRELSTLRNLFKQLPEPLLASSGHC
Chain of Hepatocyte nuclear factor 3-beta (Homo sapiens) (Q9Y261 whole entry, looked up): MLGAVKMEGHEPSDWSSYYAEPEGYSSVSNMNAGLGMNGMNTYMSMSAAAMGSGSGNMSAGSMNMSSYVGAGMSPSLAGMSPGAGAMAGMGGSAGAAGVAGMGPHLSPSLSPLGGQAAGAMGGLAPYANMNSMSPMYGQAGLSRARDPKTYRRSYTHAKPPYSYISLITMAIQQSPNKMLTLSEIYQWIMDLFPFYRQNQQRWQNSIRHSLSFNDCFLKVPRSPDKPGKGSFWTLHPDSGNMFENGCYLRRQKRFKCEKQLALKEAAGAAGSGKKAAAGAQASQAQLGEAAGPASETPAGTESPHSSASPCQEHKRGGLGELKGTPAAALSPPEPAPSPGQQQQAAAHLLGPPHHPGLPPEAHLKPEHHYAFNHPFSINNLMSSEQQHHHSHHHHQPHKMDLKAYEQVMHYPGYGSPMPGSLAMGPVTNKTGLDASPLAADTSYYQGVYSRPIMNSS
Chain of Transcription factor Sp1 (Homo sapiens) (P08047 whole entry, looked up, the tested form may be a part): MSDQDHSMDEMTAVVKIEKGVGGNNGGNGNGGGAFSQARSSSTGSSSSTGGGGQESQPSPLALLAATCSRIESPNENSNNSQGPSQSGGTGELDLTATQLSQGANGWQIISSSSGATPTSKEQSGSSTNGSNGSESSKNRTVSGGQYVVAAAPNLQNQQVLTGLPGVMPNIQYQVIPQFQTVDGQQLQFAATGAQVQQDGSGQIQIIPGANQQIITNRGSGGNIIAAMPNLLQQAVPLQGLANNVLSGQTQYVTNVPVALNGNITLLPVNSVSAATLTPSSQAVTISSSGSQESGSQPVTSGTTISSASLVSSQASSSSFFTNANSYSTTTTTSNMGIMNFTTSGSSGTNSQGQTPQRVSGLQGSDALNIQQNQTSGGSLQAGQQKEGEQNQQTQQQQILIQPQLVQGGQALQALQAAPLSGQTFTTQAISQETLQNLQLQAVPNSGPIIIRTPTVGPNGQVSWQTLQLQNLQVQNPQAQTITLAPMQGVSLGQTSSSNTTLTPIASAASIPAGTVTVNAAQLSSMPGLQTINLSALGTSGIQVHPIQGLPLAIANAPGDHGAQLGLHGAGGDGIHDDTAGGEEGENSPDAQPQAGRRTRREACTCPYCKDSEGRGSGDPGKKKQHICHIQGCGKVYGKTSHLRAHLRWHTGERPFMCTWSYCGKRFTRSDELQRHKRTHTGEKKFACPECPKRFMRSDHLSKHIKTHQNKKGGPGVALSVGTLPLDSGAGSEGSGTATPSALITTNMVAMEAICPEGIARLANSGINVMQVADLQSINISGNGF
Chain of Paired box protein Pax-6 (Homo sapiens) (P26367 whole entry, looked up): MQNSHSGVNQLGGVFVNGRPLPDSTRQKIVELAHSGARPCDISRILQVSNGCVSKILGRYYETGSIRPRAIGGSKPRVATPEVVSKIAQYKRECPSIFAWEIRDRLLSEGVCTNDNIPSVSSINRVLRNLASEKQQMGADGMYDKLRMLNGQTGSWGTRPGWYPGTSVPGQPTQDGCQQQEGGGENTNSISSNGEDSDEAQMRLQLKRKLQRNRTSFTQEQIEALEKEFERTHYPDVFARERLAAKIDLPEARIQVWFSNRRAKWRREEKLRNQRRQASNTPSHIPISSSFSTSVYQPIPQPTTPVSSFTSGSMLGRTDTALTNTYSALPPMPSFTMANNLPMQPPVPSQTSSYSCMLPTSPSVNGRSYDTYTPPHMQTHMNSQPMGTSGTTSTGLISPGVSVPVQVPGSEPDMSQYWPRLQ
Chain of Transcription factor E2F1 (Homo sapiens) (Q01094 whole entry, looked up): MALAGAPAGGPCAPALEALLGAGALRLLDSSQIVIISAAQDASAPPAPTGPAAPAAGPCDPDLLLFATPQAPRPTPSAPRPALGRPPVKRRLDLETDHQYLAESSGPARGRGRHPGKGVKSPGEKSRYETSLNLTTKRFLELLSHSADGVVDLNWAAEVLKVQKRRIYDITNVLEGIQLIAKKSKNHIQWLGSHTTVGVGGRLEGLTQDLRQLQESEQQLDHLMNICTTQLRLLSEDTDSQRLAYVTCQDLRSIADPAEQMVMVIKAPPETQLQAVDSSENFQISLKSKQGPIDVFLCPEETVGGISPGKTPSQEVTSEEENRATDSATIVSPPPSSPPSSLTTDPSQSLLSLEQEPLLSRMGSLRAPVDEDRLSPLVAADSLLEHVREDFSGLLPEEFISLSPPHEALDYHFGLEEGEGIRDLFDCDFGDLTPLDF

In the case of `CC(C)C#N`, the compound was classed as inactive in assay [1], in assay [2], in assay [3], in [4], in [5] and in assay [6]. For the same compound, the compound was called inactive in [7], in assay [8], in assay [9], in [10], in [11] and in assay [12]. Moreover, the outcome in assay [13], in assay [14], in assay [15], in assay [16], in [18] and in [19] was inactive. Also, in assay [20], the outcome was inactive. Moreover, the AC50 in assay [17] is 27.6 µM (active).

Consider `N#Cc1cc(I)c(O)c(I)c1`, for which the compound was classed as inactive in assay [1], in [2], in assay [3], in assay [4], in [5] and in assay [6]. The compound was classed as inactive in assay [7], in assay [8], in assay [9], in [10], in [11] and in [12]. The result in [13], in [14], in [15], in assay [16], in assay [17] and in assay [18] was inactive. For the same compound, the outcome in [20] was inactive. Also, in assay [19], the AC50 was 100 µM (active).

For the compound `Nc1ccc(Cl)c(Cl)c1`, the outcome in assay [1], in assay [2], in assay [4], in assay [5], in assay [6] and in [7] was inactive. The compound was called inactive in assay [8], in assay [9], in assay [10], in assay [11], in assay [12] and in assay [13]. Moreover, the compound was classed as inactive in assay [14], in assay [15], in [16], in [17], in assay [18] and in assay [19]. Also, the compound was classed as inactive in [20]. In assay [3], the AC50 was 134 µM (active).

As to `O=[N+]([O-])O`, the compound was called inactive in assay [1], in assay [2], in [3], in assay [4], in [5] and in assay [6]. For the same compound, the compound was classed as inactive in [7], in assay [8], in [9], in assay [10], in assay [11] and in [12]. For the same compound, the call in assay [13], in assay [14], in assay [15], in [16], in assay [17] and in assay [18] was inactive. The compound was called inactive in assay [19] and in assay [20].

On to `Nc1cc(Cl)cc(Cl)c1`, for which the call in assay [1], in assay [2], in assay [3], in [4], in assay [5] and in assay [6] was inactive. Also, the result in [7], in [8], in [9], in [10], in [11] and in assay [12] was inactive. Moreover, the call in [13], in [14], in assay [15], in assay [16], in assay [17] and in assay [18] was inactive. Further, the call in assay [19] and in assay [20] was inactive.

Take `CCOC(=O)N(C)N=O`: the call in assay [1], in [2], in [3], in [4], in assay [5] and in [6] was inactive. The outcome in assay [7], in [8], in assay [9], in assay [10], in assay [11] and in [12] was inactive. Moreover, the call in assay [13], in assay [14], in assay [15], in assay [16], in assay [18] and in assay [19] was inactive. In addition, in [20], the call was inactive. Further, in [17], the half-maximal activity concentration (AC50) was 26.1 µM (active).

In general, AC50 refers to the midpoint of the concentration-response curve, whichever way the signal moves.
